Assay results from the supplement of paper PMC12669032.

What was measured:
Experiment in all cases: growth AUC relative to DMSO control (median of replicates) (fraction); higher = more growth (less inhibition), active = hit call of the paper
Details in all cases: 20 µM; 24 h;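 active = AUC reduced over 20% with Padj below 0.05 in at least 2 of 3 replicates; inactive = otherwise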
Coprococcus comes = test system: Coprococcus comes
Outline: (§1)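 Gut bacteria were grown singly in mGAM at 37 °C without oxygen, from OD600 0.05, alongside 20 µM compound in 1% DMSO, and OD600 was read each hour for 24 h. Area under the growth curve was normalised to the median of solvent-only wells per plate, or to row and column medians on the industrial chemical plate. The minimum OD was set to 0 beforehand, and the reported value is the median of three biological replicates grown on separate days.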

Escherichia coli ED1a = test system: Escherichia coli ED1a
Outline: as §1

Escherichia coli IAI1 = test system: Escherichia coli IAI1
Outline: as §1

Eubacterium rectale = test system: Eubacterium rectale
Outline: as §1

[1] = test system: Fusobacterium nucleatum subsp. animalis
Outline: as §1

Lactobacillus gasseri = test system: Lactobacillus gasseri
Outline: as §1

Lactobacillus paracasei = test system: Lactobacillus paracasei
Outline: as §1

Odoribacter splanchnicus = test system: Odoribacter splanchnicus
Outline: as §1

[2] = test system: Parabacteroides distasonis
Outline: as §1

Parabacteroides merdae = test system: Parabacteroides merdae
Outline: as §1

Roseburia intestinalis = test system: Roseburia intestinalis
Outline: as §1

Streptococcus salivarius = test system: Streptococcus salivarius
Outline: as §1

Measured: growth AUC

COP(=S)(OC)Oc1ccc(S(N)(=O)=O)cc1
inactive: Coprococcus comes 1.01 | Escherichia coli ED1a 0.976 | Escherichia coli IAI1 0.999 | Eubacterium rectale 0.901 | [1] 0.998 | Lactobacillus gasseri 1.06 | Lactobacillus paracasei 1.05 | Odoribacter splanchnicus 1 | [2] 0.992 | Parabacteroides merdae 1.01 | Roseburia intestinalis 1.03 | Streptococcus salivarius 0.985

O=C(O)COc1ccc(Cl)cc1Cl
inactive: Coprococcus comes 1.02 | Escherichia coli ED1a 1.01 | Escherichia coli IAI1 0.991 | Eubacterium rectale 0.943 | [1] 0.947 | Lactobacillus gasseri 1.08 | Lactobacillus paracasei 1.05 | Odoribacter splanchnicus 0.958 | [2] 0.988 | Parabacteroides merdae 0.982 | Roseburia intestinalis 1.03 | Streptococcus salivarius 0.989

O=C(O)c1cc(Oc2ccc(C(F)(F)F)cc2Cl)ccc1[N+](=O)[O-]
inactive: Coprococcus comes 0.967 | Escherichia coli ED1a 0.992 | Escherichia coli IAI1 0.948 | Eubacterium rectale 1.06 | [1] 0.957 | Lactobacillus gasseri 0.95 | Lactobacillus paracasei 0.966 | Odoribacter splanchnicus 1.03 | [2] 0.896 | Parabacteroides merdae 0.971 | Roseburia intestinalis 0.963 | Streptococcus salivarius 0.987

C=CCNC(=O)c1c([Si](C)(C)C)sc(C)c1C
inactive: Coprococcus comes 0.984 | Escherichia coli ED1a 0.972 | Escherichia coli IAI1 1.01 | Eubacterium rectale 0.967 | [1] 0.894 | Lactobacillus gasseri 1.05 | Lactobacillus paracasei 0.986 | Odoribacter splanchnicus 0.97 | [2] 1.01 | Parabacteroides merdae 0.973 | Roseburia intestinalis 1.03 | Streptococcus salivarius 1

O=P(O)(O)CCCl
inactive: Coprococcus comes 1.06 | Escherichia coli ED1a 1.02 | Escherichia coli IAI1 1.02 | Eubacterium rectale 1.22 | [1] 1.04 | Lactobacillus gasseri 0.975 | Lactobacillus paracasei 1.01 | Odoribacter splanchnicus 1.12 | [2] 1.01 | Parabacteroides merdae 1 | Roseburia intestinalis 1.03 | Streptococcus salivarius 1.04

CC[C@H](C)[C@H]1O[C@]2(C=C[C@@H]1C)C[C@@H]1C[C@@H](C/C=C(\C)[C@@H](O[C@H]3C[C@H](OC)[C@@H](O[C@H]4C[C@H](OC)[C@@H](NC)[C@H](C)O4)[C@H](C)O3)[C@@H](C)/C=C/C=C3\CO[C@@H]4[C@H](O)C(C)=C[C@@H](C(=O)O1)[C@]34O)O2.O=C(O)c1ccccc1
inactive: Escherichia coli ED1a 0.974 | Escherichia coli IAI1 0.95 | Eubacterium rectale 0.865 | [1] 0.758 | Lactobacillus paracasei 0.597 | Odoribacter splanchnicus 1.06
active: Coprococcus comes 0.156 | Lactobacillus gasseri 0.714 | [2] 0.0402 | Parabacteroides merdae 0.345 | Roseburia intestinalis 0.0307 | Streptococcus salivarius 0.798

CS(=O)(=O)c1cc(C(F)(F)F)ccc1C(=O)c1cnoc1C1CC1
inactive: Coprococcus comes 1.02 | Escherichia coli ED1a 1.01 | Escherichia coli IAI1 1.01 | Eubacterium rectale 1.04 | [1] 0.93 | Lactobacillus gasseri 1.04 | Lactobacillus paracasei 0.826 | Odoribacter splanchnicus 1.1 | [2] 1.05 | Parabacteroides merdae 1.02 | Roseburia intestinalis 1.03 | Streptococcus salivarius 1.01

CC/C(=N\OC/C=C/Cl)C1=C(O)CC(C2CCOCC2)CC1=O (stereo not drawn)
inactive: Coprococcus comes 1.01 | Escherichia coli ED1a 1 | Escherichia coli IAI1 1.03 | Eubacterium rectale 0.996 | [1] 0.983 | Lactobacillus gasseri 0.994 | Lactobacillus paracasei 1.1 | Odoribacter splanchnicus 1.04 | [2] 0.998 | Parabacteroides merdae 1.02 | Roseburia intestinalis 1.02 | Streptococcus salivarius 0.994

Cc1ccc(NC(=O)c2snnc2C)cc1Cl
inactive: Coprococcus comes 0.965 | Escherichia coli ED1a 0.968 | Escherichia coli IAI1 0.937 | Eubacterium rectale 1 | [1] 0.938 | Lactobacillus gasseri 1.08 | Lactobacillus paracasei 0.866 | Odoribacter splanchnicus 0.975 | [2] 0.986 | Parabacteroides merdae 0.973 | Roseburia intestinalis 0.925 | Streptococcus salivarius 0.962

Cc1cnc(C2=NC(C)(C(C)C)C(=O)N2)c(C(=O)O)c1 (stereo not drawn)
inactive: Coprococcus comes 1 | Escherichia coli ED1a 0.999 | Escherichia coli IAI1 1.01 | Eubacterium rectale 0.985 | [1] 0.976 | Lactobacillus gasseri 1.04 | Lactobacillus paracasei 0.939 | Odoribacter splanchnicus 0.953 | [2] 1.07 | Parabacteroides merdae 1.02 | Roseburia intestinalis 0.997 | Streptococcus salivarius 1.03

Cc1c(N)cccc1N
inactive: Coprococcus comes 1.01 | Escherichia coli ED1a 0.995 | Escherichia coli IAI1 0.981 | Eubacterium rectale 1.01 | [1] 1.04 | Lactobacillus gasseri 1.01 | Lactobacillus paracasei 0.991 | Odoribacter splanchnicus 0.938 | [2] 0.995 | Parabacteroides merdae 1.01 | Roseburia intestinalis 0.997 | Streptococcus salivarius 1.01

Cc1occc1C(=O)Nc1ccccc1
inactive: Coprococcus comes 0.977 | Escherichia coli ED1a 0.966 | Escherichia coli IAI1 0.953 | Eubacterium rectale 1.16 | [1] 0.933 | Lactobacillus gasseri 0.973 | Lactobacillus paracasei 0.925 | Odoribacter splanchnicus 0.985 | [2] 0.971 | Parabacteroides merdae 0.998 | Roseburia intestinalis 0.996 | Streptococcus salivarius 0.995

N#Cc1nn(-c2c(Cl)cc(C(F)(F)F)cc2Cl)c(N)c1SC(F)(F)F
active: Eubacterium rectale 0.687 | Lactobacillus gasseri 0.729 | Odoribacter splanchnicus 0.571 | [2] 0.751 | Roseburia intestinalis 0.558 | Streptococcus salivarius 0.75
inactive: Coprococcus comes 0.857 | Escherichia coli ED1a 1.02 | Escherichia coli IAI1 0.985 | [1] 0.96 | Lactobacillus paracasei 1.04 | Parabacteroides merdae 0.868

O=C1OCC2C1C1(Cl)C(Cl)=C(Cl)C2(Cl)C1(Cl)Cl (stereo not drawn)
inactive: Coprococcus comes 1.01 | Escherichia coli ED1a 0.979 | Escherichia coli IAI1 1.01 | Eubacterium rectale 1.07 | [1] 0.925 | Lactobacillus gasseri 0.927 | Lactobacillus paracasei 0.991 | Odoribacter splanchnicus 1.09 | [2] 1.07 | Parabacteroides merdae 0.987 | Roseburia intestinalis 0.975 | Streptococcus salivarius 0.986

CCCN(CCC)c1c([N+](=O)[O-])cc(S(N)(=O)=O)cc1[N+](=O)[O-]
inactive: Coprococcus comes 0.973 | Escherichia coli ED1a 0.996 | Escherichia coli IAI1 0.973 | Eubacterium rectale 0.894 | [1] 0.9 | Lactobacillus gasseri 0.935 | Lactobacillus paracasei 0.942 | Odoribacter splanchnicus 0.934 | [2] 0.971 | Parabacteroides merdae 0.997 | Roseburia intestinalis 0.961 | Streptococcus salivarius 0.985

Oc1cc(Cl)c(Cl)cc1Cl
inactive: Coprococcus comes 0.983 | Escherichia coli ED1a 0.978 | Escherichia coli IAI1 0.938 | Eubacterium rectale 0.97 | [1] 1 | Lactobacillus gasseri 0.843 | Lactobacillus paracasei 0.971 | Odoribacter splanchnicus 1.12 | [2] 0.962 | Parabacteroides merdae 0.927 | Roseburia intestinalis 0.906 | Streptococcus salivarius 0.95

C=C/C=C/CC1=C(C)C(OC(=O)[C@@H]2C(/C=C(\C)C(=O)OC)C2(C)C)CC1=O.C=C/C=C/CC1=C(C)[C@@H](OC(=O)[C@@H]2C(C=C(C)C)C2(C)C)CC1=O (stereo partly drawn)
inactive: Coprococcus comes 0.953 | Escherichia coli ED1a 1.01 | Escherichia coli IAI1 0.966 | Eubacterium rectale 0.858 | [1] 1.04 | Lactobacillus gasseri 1.02 | Lactobacillus paracasei 0.864 | Odoribacter splanchnicus 0.985 | [2] 0.954 | Parabacteroides merdae 0.932 | Roseburia intestinalis 1.02 | Streptococcus salivarius 0.947

Clc1ccc(C(c2ccc(Cl)cc2)C(Cl)(Cl)Cl)cc1
inactive: Coprococcus comes 0.964 | Escherichia coli ED1a 0.963 | Escherichia coli IAI1 0.979 | Eubacterium rectale 0.878 | [1] 0.916 | Lactobacillus gasseri 0.487 | Lactobacillus paracasei 0.908 | Odoribacter splanchnicus 0.709 | Roseburia intestinalis 0.941 | Streptococcus salivarius 0.897
active: [2] 0.258 | Parabacteroides merdae 0.69

c1ccc2c(c1)ccc1c3ccccc3sc21
inactive: Coprococcus comes 0.965 | Escherichia coli ED1a 0.988 | Escherichia coli IAI1 1 | Eubacterium rectale 0.942 | [1] 1.01 | Lactobacillus gasseri 0.974 | Lactobacillus paracasei 1.03 | Odoribacter splanchnicus 0.984 | [2] 1.1 | Parabacteroides merdae 1 | Roseburia intestinalis 0.964 | Streptococcus salivarius 1.05

CCCCCCCC(=O)Oc1c(I)cc(C#N)cc1I
inactive: Coprococcus comes 0.995 | Escherichia coli ED1a 0.985 | Escherichia coli IAI1 0.896 | Eubacterium rectale 1.09 | [1] 1.16 | Lactobacillus gasseri 0.89 | Lactobacillus paracasei 1.01 | Odoribacter splanchnicus 0.91 | [2] 0.91 | Parabacteroides merdae 0.908 | Roseburia intestinalis 0.957 | Streptococcus salivarius 0.805

COc1ccc(/C(=C/C(=O)N2CCOCC2)c2ccc(F)cc2)cc1OC
inactive: Coprococcus comes 1.02 | Escherichia coli ED1a 0.974 | Escherichia coli IAI1 1.01 | Eubacterium rectale 0.966 | [1] 0.955 | Lactobacillus gasseri 0.971 | Lactobacillus paracasei 0.976 | Odoribacter splanchnicus 1.06 | [2] 1.01 | Parabacteroides merdae 1.02 | Roseburia intestinalis 0.975 | Streptococcus salivarius 1.04

COc1cc(OC)nc(Oc2cccc(Oc3nc(OC)cc(OC)n3)c2C(=O)[O-])n1.[Na+]
inactive: Coprococcus comes 0.98 | Escherichia coli ED1a 0.989 | Escherichia coli IAI1 0.979 | Eubacterium rectale 1.01 | [1] 1.04 | Lactobacillus gasseri 0.958 | Lactobacillus paracasei 0.982 | Odoribacter splanchnicus 1.01 | [2] 0.994 | Parabacteroides merdae 1.01 | Roseburia intestinalis 1.06 | Streptococcus salivarius 1.01

Cc1nc(N(C)C)nc(OC(=O)N(C)C)c1C
inactive: Coprococcus comes 1.01 | Escherichia coli ED1a 0.998 | Escherichia coli IAI1 0.992 | Eubacterium rectale 0.98 | [1] 1 | Lactobacillus gasseri 1.1 | Lactobacillus paracasei 0.978 | Odoribacter splanchnicus 1.01 | [2] 1.03 | Parabacteroides merdae 1.04 | Roseburia intestinalis 0.988 | Streptococcus salivarius 1

CCOP(=S)(OCC)OP(=S)(OCC)OCC
inactive: Coprococcus comes 0.985 | Escherichia coli ED1a 0.968 | Escherichia coli IAI1 0.979 | Eubacterium rectale 0.928 | [1] 1.04 | Lactobacillus gasseri 1.23 | Lactobacillus paracasei 1.04 | Odoribacter splanchnicus 0.98 | [2] 1.02 | Parabacteroides merdae 0.984 | Roseburia intestinalis 0.984 | Streptococcus salivarius 0.976
